This is a sample that favours compounds with a hit; in the whole collection about 4.2% have one here.
NALP3 yeast inh = blocks the NALP3 inflammasome reconstituted in yeast. Yeast reconstituted NLRP3/ASC/caspase-1, beta-gal luminescence, 24 h. inhibition, % at 10 µM. actives 0.39% (n = 330,000);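 active = inhibition of 50% or more; inactive = inhibition below 50%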
PfHsp90 set2 = inhibits growth of yeast expressing Plasmodium falciparum Hsp90; inhibition, % at 9.4 µM; actives 0.32% (n = 310,000); S. cerevisiae expressing PfHsp90, BacTiter-Glo ATP, 48 h; yeast lacking PDR1 and PDR3 efflux regulators;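 active = every replicate shows inhibition above about 80%, whatever the replicate mean, limit read from the data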
TIM10 inh = TIM10 yeast growth inhibition; S. cerevisiae TIM10 strain growth, BacTiter-Glo luminescence, 24 h; inhibition, % at 10 µM; actives 1.4% (n = 330,000);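 active = inhibition of 40% or more at the single tested concentration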;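 note: wild-type TIM10 isogenic control strain grown at permissive 25 °C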
tim10-1 inh = growth inhibitors of tim10-1 mutant yeast. actives 2.2% (n = 330,000). S. cerevisiae tim10-1 ts strain growth, BacTiter-Glo, 24 h. inhibition, % at 20 µM;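 active = inhibition of at least 40%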;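 note: mutant grown at 25 °C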
NALP1 yeast inh = inhibitors of NALP1 inflammasome in yeast; inhibition, % at 10 µM; actives 0.61% (n = 280,000); S. cerevisiae NALP1/ASC/caspase-1 growth, X-gal OD620, 72 h; in the data active = inhibition mostly above about 24%, no sharp cut-off; inactive = mostly below about 32%
tim23-1 inh = growth inhibitors of tim23-1 mutant yeast; S. cerevisiae tim23-1 growth, BacTiter-Glo luminescence, 24 h; inhibition, % at 20 µM; actives 1.3% (n = 330,000); AID 463212;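 active = growth inhibition of the mutant yeast at or above 50%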;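 note: temperature-sensitive mutant grown at 25 °C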
tim23-1 conf = confirmation of tim23-1 mutant yeast growth inhibitors; shares compounds with tim23-1 inh; S. cerevisiae tim23-1 growth, BacTiter-Glo luminescence, 24 h; inhibition, % at 20 µM; actives 83% (n = 4,400);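 active = inhibition above about 39% in either of two replicate wells at 20 µM, limit read from the data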;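 note: temperature-sensitive tim23-1 mutant grown at 25 °C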
A number is an active result; . = inactive; / = no result given.

SMILES	NALP3 yeast inh	PfHsp90 set2	TIM10 inh	tim10-1 inh	NALP1 yeast inh	tim23-1 inh	tim23-1 conf
Cc1cccc(C)c1NC(=S)NN(Cc1ccccc1)c1ccccc1	.	.	.	.	.	.	/
CC1CCN(C(=O)COC(=O)/C=C/c2ccco2)CC1	.	.	.	.	/	.	/
O=C(CCC(=O)N1CCOCC1)NCc1cccc(C(F)(F)F)c1	.	.	.	.	/	.	/
CCC(C)NC(=S)NNC(=O)c1ccc(C(C)(C)C)cc1 (stereo not given)	.	.	.	.	.	.	/
Cc1cccc(C)c1NC(=O)C(C)N1CCCC1 (stereo not given)	.	.	.	.	.	.	/
CNC(=O)c1sc(-c2ccccc2)nc1C	.	.	.	.	.	.	/
O=C(Nc1cccc(C(F)(F)F)c1)C(SCCO)c1ccccc1 (stereo not given)	.	.	.	.	.	.	/
Cc1cc(C)n(CCC(=O)N/N=C/c2c(O)ccc3ccccc23)n1	.	.	.	.	/	54	51
COc1ccc(-c2cc(C(=O)N3CCN(c4ncccn4)CC3)c3ccccc3n2)cc1OC	.	.	.	.	/	.	/
CCOC(=O)c1cccc(C2=CC(=O)C[C@H](c3ccc(Cl)cc3)C2)c1	.	.	.	.	/	.	/
Cc1cccc(-n2cc(-c3ccccc3)c3c(=O)[nH]cnc32)c1	.	.	.	.	.	54	48
CC1CC(C)(C)NC(=S)N1CCCC(=O)Nc1ccc(Br)cc1 (stereo not given)	.	/	.	.	.	.	/
Cc1nc(-c2ccccc2)sc1C(N)=O	.	.	.	.	.	96	.
CC(C(Sc1ccccc1N)c1ccccc1)[N+](=O)[O-] (stereo not given)	.	.	.	.	/	58	57
CCOC(=O)C1=CN(Cc2cccc(F)c2)S(=O)(=O)N(C)C1c1cccc(OC)c1 (stereo not given)	/	.	.	.	/	52	.
O=C(NCC(c1ccc(F)cc1)N1CCOCC1)c1nn(-c2ccccc2)c(=O)c2ccccc12 (stereo not given)	.	.	.	.	/	.	/
CCOC(=O)C1=C(C)N=C2SC(C(=O)OC)=CC(=O)N2C1c1cccc(OC)c1 (stereo not given)	.	.	.	.	.	.	/
Cn1nnnc1Sc1ncnc2scc(-c3ccc(C(F)(F)F)cc3)c12	.	.	.	.	/	56	.
COC(=O)N/N=C/c1ccc(-c2ccccc2Cl)o1	.	.	.	.	/	.	/
CC(=O)N1CCN(c2ccc(NC(=O)c3ccc([N+](=O)[O-])o3)cc2Cl)CC1	.	.	.	.	.	51	76
Cc1c(C(=O)NCc2ccoc2)oc2ccc3c(c12)C(=O)CC(C)(C)O3	.	.	.	.	.	52	53
O=C(Nc1cc(Cl)ccn1)C1(c2ccccc2)CC1(Cl)Cl (stereo not given)	.	.	.	.	.	55	65
OC[C@@H]1[C@@H](c2ccccc2)C(c2ccc(F)cc2)=NN1c1ccccc1	/	.	.	.	/	56	45
Cc1cccc(-n2c(-c3ccc(Br)o3)n[nH]c2=S)c1	.	.	.	.	/	.	/
Oc1ccc2ccccc2c1C=Nc1ccccc1Br	.	.	.	.	.	53	51
SMILES	NALP3 yeast inh	PfHsp90 set2	TIM10 inh	tim10-1 inh	NALP1 yeast inh	tim23-1 inh	tim23-1 conf
CNC(=S)N/N=C/c1c2ccccc2c(Cl)c2ccccc12	.	.	.	.	.	.	/
COc1ccc(C)cc1S(=O)(=O)NC(C)C(=O)NC1CC1 (stereo not given)	.	.	.	.	.	.	/
O=[N+]([O-])c1cccc(NC(=S)N2CCc3ccccc3C2)c1	.	.	.	.	.	52	55
COC(=O)n1c(=O)oc2ccc(S(=O)(=O)N3CCCCC3)cc21	.	.	.	.	.	.	/
c1ccc2c(-c3ccc(OCCN4CCCCC4)cc3)c(-c3ccsc3)sc2c1	.	.	.	.	/	63	65
CCOC(=O)CNc1c(-c2ccc(OC)cc2)nc2ccc(Cl)cn12	.	.	.	.	.	53	48
CCC(CC)NC(=O)CN1CCN(S(=O)(=O)c2ccc(Br)s2)CC1	.	/	.	.	/	.	/
Cc1[nH]c(-c2ccc(F)cc2)cc1C(=O)N1CCN(c2cccc(Cl)c2)CC1	.	.	.	.	.	54	.
CC1(c2ccccc2)CC(C)(C)N2C(=O)C(=O)c3cccc1c32 (stereo not given)	.	/	.	.	.	61	56
O=C(COC(=O)CC1CCCC1)Nc1ccc(Cl)cn1	.	.	.	.	/	60	55
Cc1ccc(/C=C2\C(=O)ON=C2c2ccccc2)o1	.	.	.	.	.	53	53
CC[n+]1ccccc1/C=C/c1ccc(N(C)C)cc1	/	.	/	/	.	/	/
CCOC(=O)c1c(CN(C)C)n(C)c2c(O)c(N=NC(N)=O)c3ccc(Br)cc3c12	.	.	.	.	.	54	.
O=c1c2ccccc2sn1-c1ccc(S(=O)(=O)N2CCCCC2)cc1	.	.	.	.	/	.	/
Cc1cc(C(=O)N2CCCC(Nc3ccccc3)C2)c2ccc(F)cc2n1 (stereo not given)	.	.	.	.	.	.	/
Cc1cccc(NC(=S)N/N=C/c2c[nH]c3ccccc23)c1	.	.	.	.	.	64	.
O=C(Nc1c2c(nn1-c1ccccc1)CS(=O)C2)c1ccc2c(c1)OCO2 (stereo not given)	.	.	.	.	.	.	/
Cc1ccccc1NC(=O)Cc1nc(COC(=O)c2ncc(Cl)c(Cl)c2Cl)cs1	/	.	/	/	/	/	/
Cc1cccc(-c2oc3ccccc3c2C#CCCCCO)c1	.	.	.	.	.	.	/
Cc1ccc(OCCNC(=O)CCNS(=O)(=O)c2ccc3ccccc3c2)cc1	.	.	.	.	/	.	/
Cn1nnnc1Sc1ncnc2scc(-c3cccc(C(F)(F)F)c3)c12	.	.	.	.	/	53	46
O=C(Nc1ccc(S(=O)(=O)N2CCCC2)cc1)c1ccc([N+](=O)[O-])o1	.	.	.	.	/	52	34
Cc1ccc(-c2ccc(/C=C3\C(=O)ON=C3c3ccccc3)o2)c([N+](=O)[O-])c1	.	.	.	.	.	70	67
Cc1ccnc(Nc2nc(-c3ccc(O)cc3O)cs2)c1	.	.	.	.	.	86	77
CC(C)c1ccc(C(=O)CN2C(=O)NC3(CCc4ccccc43)C2=O)cc1 (stereo not given)	.	.	.	.	/	54	44
COc1ccc(N2CCN(C(=O)C3CCN(C(=O)c4ccc([N+](=O)[O-])cc4)CC3)CC2)cc1	.	.	.	.	.	.	/
COc1cccc(C(c2c(C)[nH]n(-c3ccccc3)c2=O)c2c(C)[nH]n(-c3ccccc3)c2=O)c1O	.	.	.	.	/	.	/
Cc1ccc(CNC(=O)CCNS(=O)(=O)c2cccc3nsnc23)cc1	.	.	.	.	.	.	/
